Experimental data published in PubChem BioAssay (EPA / NIEHS).
Active and inactive are the calls of the source. The calls were made as follows: active = hit-call score of the fitted dose curve at least 0.9, where 1 is the maximum; inactive = score below 0.9.

Experiments:
Settings in all cases: mRNA level, 48 h; actives raise or lower the signal
[1] = read-out: Potassium channel subfamily K member 1 (KCNK1), KCNK1 (gene 3775); assay: LTEA_HepaRG_KCNK1: Life Technologies and Expression Analysis (LTEA) Assay for Potassium channel subfamily K member 1 (KCNK1) using HepaRG (AID 2283511)
Summary of the method: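 Differentiated human HepaRG cells in serum-free induction medium were exposed in duplicate for 48 h to 8 half-log concentrations up to 100 uM in 0.5% DMSO. KCNK1 mRNA was measured by TaqMan qRT-PCR, normalized to ACTB, GAPDH and POLR2A, and fitted bidirectionally versus DMSO.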

[2] = read-out: Keratin 19 (KRT19), KRT19 (gene 3880); assay: LTEA_HepaRG_KRT19: Life Technologies and Expression Analysis (LTEA) Assay for Keratin 19 (KRT19) using HepaRG (AID 2283512)
Summary of the method: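 Differentiated HepaRG cells in serum-free induction medium, exposed 48 h in duplicate to 8 half-log concentrations up to 100 uM in 0.5% DMSO. KRT19 mRNA by qRT-PCR, normalized to ACTB, GAPDH, POLR2A; bidirectional fit vs DMSO.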

[3] = read-out: Lipase C (LIPC), LIPC (gene 3990); assay: LTEA_HepaRG_LIPC: Life Technologies and Expression Analysis (LTEA) Assay for Lipase C (LIPC) using HepaRG (AID 2283514)
Summary of the method: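 Differentiated human HepaRG cells in serum-free induction medium were exposed in duplicate for 48 h to eight concentrations (top 100 uM, half-log steps, 0.5% DMSO). LIPC mRNA was quantified by TaqMan qRT-PCR, normalized to ACTB, GAPDH and POLR2A, with bidirectional fitting versus DMSO.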

[4] = read-out: Lipoprotein lipase (LPL), LPL (gene 4023); assay: LTEA_HepaRG_LPL: Life Technologies and Expression Analysis (LTEA) Assay for Lipoprotein lipase (LPL) using HepaRG (AID 2283515)
Summary of the method: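 Differentiated human HepaRG cells in serum-free induction medium were exposed in duplicate for 48 h to eight half-log concentrations (top 100 uM) in 0.5% DMSO. LPL mRNA was quantified by TaqMan qRT-PCR, normalized to ACTB, GAPDH and POLR2A.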

[5] = read-out: MicroRNA 122 (MIR122), gene 406906; assay: LTEA_HepaRG_MIR122: Life Technologies and Expression Analysis (LTEA) Assay for MicroRNA 122 (MIR122) using HepaRG (AID 2283516); also: the transcript read is the microRNA miR-122
Summary of the method: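 Differentiated human HepaRG cells in serum-free induction medium exposed 48 h to 8 half-log concentrations from 100 uM in 0.5% DMSO, duplicate. MIR122 quantified by Fluidigm TaqMan qRT-PCR, normalised to ACTB, GAPDH, POLR2A; fold change fitted bidirectionally versus DMSO.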

[6] = read-out: matrix metalloproteinase-10 (MMP10), MMP10 (gene 4319); assay: LTEA_HepaRG_MMP10: Life Technologies and Expression Analysis (LTEA) Assay for matrix metalloproteinase-10 (MMP10) using HepaRG (AID 2283517)
Summary of the method: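 HepaRG, collagen I, ~100,000 cells/well; serum-free induction medium; 48 h exposure, duplicate, 8-pt half-log to 100 uM, 0.5% DMSO. Readout: TaqMan qRT-PCR, normalized to ACTB/GAPDH/POLR2A; bidirectional fit vs DMSO.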

MYC, MYC (gene 4609) = assay: LTEA_HepaRG_MYC: Life Technologies and Expression Analysis (LTEA) Assay for MYC using HepaRG (AID 2283518)
Summary of the method: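 Differentiated HepaRG cells exposed 48 h in serum-free induction medium to 8 concentrations (top 100 uM, half-log steps; 0.5% DMSO), duplicate. MYC mRNA measured by Fluidigm qRT-PCR, normalized to ACTB, GAPDH, POLR2A; bidirectional fit versus DMSO.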

[7] = read-out: matrix metalloproteinase-3 (MMP3), MMP3 (gene 4314); assay: LTEA_HepaRG_MMP3: Life Technologies and Expression Analysis (LTEA) Assay for matrix metalloproteinase-3 (MMP3) using HepaRG (AID 2283519)
Summary of the method: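 Differentiated human HepaRG cells, plated 48 h on collagen I, were exposed in duplicate for 48 h in serum-free induction medium to eight half-log concentrations up to 100 uM in 0.5% DMSO. MMP3 mRNA was quantified by TaqMan qRT-PCR, normalised to ACTB, GAPDH and POLR2A.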

[8] = read-out: Paternally Expressed 10 (PEG10), PEG10 (gene 23089); assay: LTEA_HepaRG_PEG10: Life Technologies and Expression Analysis (LTEA) Assay for Paternally Expressed 10 (PEG10) using HepaRG (AID 2283520)
Summary of the method: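 Differentiated HepaRG cells exposed 48 h in serum-free induction medium to eight half-log concentrations topping at 100 uM, 0.5% DMSO, in duplicate. PEG10 mRNA quantified by TaqMan qRT-PCR, normalized to ACTB, GAPDH and POLR2A; bidirectional fit versus DMSO.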

[9] = read-out: Nuclear factor NF-kappa-B p105 subunit (Homo sapiens) (UniProt P19838); assay: LTEA_HepaRG_NFKB1: Life Technologies and Expression Analysis (LTEA) Assay for Nuclear Factor Kappa B Subunit 1 (NFKB1) using HepaRG (AID 2283521);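 also: TaqMan qRT-PCR transcript normalised to ACTB GAPDH and POLR2A housekeeping genes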
Summary of the method: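 HepaRG, 48 h exposure; 8-pt half-log series from 100 uM in 0.5% DMSO; duplicates. Readout: NFKB1 mRNA by qRT-PCR (Fluidigm arrays), housekeeping-normalized. Gain/loss fit vs DMSO baseline.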

[10] = read-out: Protein phosphatase 2A (PPP2R4), PTPA (gene 5524); assay: LTEA_HepaRG_PPP2R4: Life Technologies and Expression Analysis (LTEA) Assay for Protein phosphatase 2A (PPP2R4) using HepaRG (AID 2283522)
Summary of the method: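 Differentiated human HepaRG cells in serum-free induction medium were exposed 48 h to 8 concentrations (top 100 µM, half-log steps, duplicate) in 0.5% DMSO. PPP2R4 mRNA was measured by TaqMan qRT-PCR, normalised to ACTB, GAPDH and POLR2A, and fitted bidirectionally versus DMSO.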

[11] = read-out: Phosphatase and tensin (PTEN), PTEN (gene 5728); assay: LTEA_HepaRG_PTEN: Life Technologies and Expression Analysis (LTEA) Assay for Phosphatase and tensin (PTEN) using HepaRG (AID 2283523)
Summary of the method: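 Differentiated human HepaRG cells, plated 48 h then switched to serum-free induction medium, were exposed in duplicate for 48 h to eight half-log concentrations up to 100 uM in 0.5% DMSO. PTEN mRNA measured by TaqMan qRT-PCR, normalized to ACTB/GAPDH/POLR2A, bidirectional fit versus DMSO.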

[12] = read-out: solute carrier (SLC22A1), SLC22A1 (gene 6580); assay: LTEA_HepaRG_SLC22A1: Life Technologies and Expression Analysis (LTEA) Assay for solute carrier (SLC22A1) using HepaRG (AID 2283524)
Summary of the method: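 Human HepaRG cells were plated 48 h, switched to serum-free induction medium, then exposed in duplicate for 48 h to 8-point half-log series from 100 uM in 0.5% DMSO. SLC22A1 mRNA measured by qRT-PCR, normalized to ACTB/GAPDH/POLR2A, fitted bidirectionally versus DMSO.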

[13] = read-out: Pyruvate Dehydrogenase Kinase 4 (PDK4), PDK4 (gene 5166); assay: LTEA_HepaRG_PDK4: Life Technologies and Expression Analysis (LTEA) Assay for Pyruvate Dehydrogenase Kinase 4 (PDK4) using HepaRG (AID 2283525)
Summary of the method: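 Differentiated human HepaRG cells, pre-cultured 48 h, were exposed in duplicate for 48 h in serum-free induction medium to eight half-log concentrations up to 100 uM in 0.5% DMSO. PDK4 mRNA was quantified by qRT-PCR, normalized to ACTB, GAPDH and POLR2A, bidirectional fitting versus DMSO.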

[14] = read-out: Nuclear factor erythroid 2-related factor 2 (Homo sapiens) (UniProt Q16236); assay: LTEA_HepaRG_NFE2L2: Life Technologies and Expression Analysis (LTEA) Assay for Nuclear factor erythroid 2-related factor 2 (NFE2L2) Transcription Factor using HepaRG (AID 2283527);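 also: TaqMan qRT-PCR transcript level normalised to ACTB GAPDH and POLR2A housekeeping genes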
Summary of the method: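 Differentiated human HepaRG cells in serum-free induction medium were exposed for 48 h to eight concentrations (top 100 uM, half-log dilutions, 0.5% DMSO), in duplicate. NFE2L2 mRNA was quantified by TaqMan qRT-PCR, normalized to ACTB, GAPDH and POLR2A, with bidirectional fitting versus DMSO.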

[15] = read-out: succinate dehydrogenase complex iron sulfur subunit B (SDHB), SDHB (gene 6390); assay: LTEA_HepaRG_SDHB: Life Technologies and Expression Analysis (LTEA) Assay for succinate dehydrogenase complex iron sulfur subunit B (SDHB) using HepaRG (AID 2283528)
Summary of the method: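 Readout is SDHB transcript level by qRT-PCR, normalised to three housekeeping genes and fitted bidirectionally against 0.5% DMSO vehicle. Human HepaRG cells were treated for 48 h at up to 100 uM.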

[16] = read-out: Signal transducer and activator of transcription 3 (Homo sapiens) (UniProt P40763); assay: LTEA_HepaRG_STAT3: Life Technologies and Expression Analysis (LTEA) Assay for Signal transducer and activator of transcription (STAT3) using HepaRG (AID 2283529)
Summary of the method: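 Differentiated human HepaRG cells in serum-free induction medium were exposed in duplicate for 48 h to eight half-log concentrations up to 100 uM in 0.5% DMSO. STAT3 mRNA was quantified by TaqMan qRT-PCR, normalized to ACTB, GAPDH and POLR2A, and fitted bidirectionally against DMSO.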

[17] = read-out: solute carrier (SLCO1B1), SLCO1B1 (gene 10599); assay: LTEA_HepaRG_SLCO1B1: Life Technologies and Expression Analysis (LTEA) Assay for solute carrier (SLCO1B1) using HepaRG (AID 2283530)
Summary of the method: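 Differentiated human HepaRG cells were exposed for 48 h in serum-free induction medium to eight half-log concentrations, top 100 uM, in 0.5% DMSO. SLCO1B1 mRNA was measured by qRT-PCR, normalized to ACTB, GAPDH and POLR2A, and fitted bidirectionally against DMSO.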

[18] = read-out: NAD(P)H dehydrogenase [quinone] 1 (NQO1), NQO1 (gene 1728); assay: LTEA_HepaRG_NQO1: Life Technologies and Expression Analysis (LTEA) Assay for NAD(P)H dehydrogenase [quinone] 1 (NQO1) using HepaRG (AID 2283526)
Summary of the method: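 Differentiated human HepaRG cells in serum-free induction medium, dosed in duplicate for 48 h at 8 half-log concentrations up to 100 uM in 0.5% DMSO. NQO1 mRNA by qRT-PCR normalized to ACTB, GAPDH, POLR2A; bidirectional fit versus DMSO baseline.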

Measured: AC50

Signal transducer and activator of transcription 3 (Homo sapiens), sequence (P40763 whole entry, looked up): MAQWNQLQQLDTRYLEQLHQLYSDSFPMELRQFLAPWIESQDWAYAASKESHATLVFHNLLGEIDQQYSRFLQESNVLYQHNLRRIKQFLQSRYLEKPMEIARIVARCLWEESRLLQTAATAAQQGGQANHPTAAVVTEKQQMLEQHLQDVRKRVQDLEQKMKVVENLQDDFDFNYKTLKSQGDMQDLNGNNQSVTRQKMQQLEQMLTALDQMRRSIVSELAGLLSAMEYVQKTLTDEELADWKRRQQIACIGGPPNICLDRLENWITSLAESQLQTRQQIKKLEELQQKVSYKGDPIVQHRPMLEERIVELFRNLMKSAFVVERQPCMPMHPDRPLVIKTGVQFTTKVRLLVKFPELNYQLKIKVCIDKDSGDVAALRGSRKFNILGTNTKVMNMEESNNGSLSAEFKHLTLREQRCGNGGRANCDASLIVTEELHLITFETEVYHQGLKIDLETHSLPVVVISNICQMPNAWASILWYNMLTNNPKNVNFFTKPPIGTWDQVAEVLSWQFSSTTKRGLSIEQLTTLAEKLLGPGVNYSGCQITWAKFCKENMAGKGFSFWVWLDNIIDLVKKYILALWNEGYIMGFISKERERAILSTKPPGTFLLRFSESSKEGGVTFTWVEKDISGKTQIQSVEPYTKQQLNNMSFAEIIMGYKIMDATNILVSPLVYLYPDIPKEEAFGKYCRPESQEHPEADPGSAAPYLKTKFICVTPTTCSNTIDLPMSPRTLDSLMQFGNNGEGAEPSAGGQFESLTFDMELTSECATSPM
Nuclear factor erythroid 2-related factor 2 (Homo sapiens), sequence (Q16236 whole entry, looked up): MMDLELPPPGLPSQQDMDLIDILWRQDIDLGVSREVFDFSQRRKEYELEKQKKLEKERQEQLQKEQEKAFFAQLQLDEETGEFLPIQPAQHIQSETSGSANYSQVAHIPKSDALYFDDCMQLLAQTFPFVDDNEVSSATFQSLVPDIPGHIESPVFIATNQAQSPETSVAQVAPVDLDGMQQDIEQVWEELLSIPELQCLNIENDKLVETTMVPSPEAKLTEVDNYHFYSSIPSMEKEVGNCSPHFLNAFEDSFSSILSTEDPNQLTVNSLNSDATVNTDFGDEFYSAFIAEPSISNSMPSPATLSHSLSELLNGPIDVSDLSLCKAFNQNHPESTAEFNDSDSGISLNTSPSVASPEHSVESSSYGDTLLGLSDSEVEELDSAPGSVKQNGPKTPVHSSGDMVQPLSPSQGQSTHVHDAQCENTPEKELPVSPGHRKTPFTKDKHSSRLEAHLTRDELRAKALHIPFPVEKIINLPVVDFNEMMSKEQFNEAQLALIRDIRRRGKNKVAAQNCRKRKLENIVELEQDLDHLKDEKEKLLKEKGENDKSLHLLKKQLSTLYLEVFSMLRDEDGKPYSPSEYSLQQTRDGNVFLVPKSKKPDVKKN
Nuclear factor NF-kappa-B p105 subunit (Homo sapiens), sequence (P19838 whole entry, looked up): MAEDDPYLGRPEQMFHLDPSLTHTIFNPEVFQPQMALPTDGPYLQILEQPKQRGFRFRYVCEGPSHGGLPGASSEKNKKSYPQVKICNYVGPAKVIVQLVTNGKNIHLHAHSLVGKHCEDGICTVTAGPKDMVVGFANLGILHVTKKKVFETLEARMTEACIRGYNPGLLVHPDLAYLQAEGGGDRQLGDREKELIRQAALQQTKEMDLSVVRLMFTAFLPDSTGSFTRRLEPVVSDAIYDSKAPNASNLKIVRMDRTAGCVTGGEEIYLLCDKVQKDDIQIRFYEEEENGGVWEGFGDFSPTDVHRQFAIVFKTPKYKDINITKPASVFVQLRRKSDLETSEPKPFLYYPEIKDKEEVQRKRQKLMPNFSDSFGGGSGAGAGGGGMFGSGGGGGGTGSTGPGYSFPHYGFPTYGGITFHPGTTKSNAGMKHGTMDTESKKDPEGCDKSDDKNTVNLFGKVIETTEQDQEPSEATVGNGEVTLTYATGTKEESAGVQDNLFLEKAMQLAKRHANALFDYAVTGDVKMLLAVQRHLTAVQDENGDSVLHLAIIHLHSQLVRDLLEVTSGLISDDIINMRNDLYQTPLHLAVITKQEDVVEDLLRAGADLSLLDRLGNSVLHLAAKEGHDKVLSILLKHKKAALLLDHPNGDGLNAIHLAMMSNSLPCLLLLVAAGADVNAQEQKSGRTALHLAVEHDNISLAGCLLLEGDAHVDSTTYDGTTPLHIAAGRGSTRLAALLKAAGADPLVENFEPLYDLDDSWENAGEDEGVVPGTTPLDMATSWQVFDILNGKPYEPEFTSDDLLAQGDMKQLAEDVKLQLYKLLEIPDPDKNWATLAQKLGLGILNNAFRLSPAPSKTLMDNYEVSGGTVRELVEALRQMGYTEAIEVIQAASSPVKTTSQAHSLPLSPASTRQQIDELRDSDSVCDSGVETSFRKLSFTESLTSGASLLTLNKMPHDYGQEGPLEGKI

CS(=O)(=O)c1ccc(C(=O)C2C(=O)CCCC2=O)c([N+](=O)[O-])c1
not listed: [18]
inactive: all other assays above

O=C(Nc1ccccc1-c1ccc(Cl)cc1)c1cccnc1Cl
active: [8] 21 µM | [16] 0.539 µM
inactive: all other assays above

COP(=S)(OC)SCn1nnc2ccccc2c1=O
not listed: [9]
inactive: all other assays above

O=C(O)c1c(Cl)ccc2cc(Cl)cnc12
inactive: all assays above

CS(=O)(=O)c1cc(C(F)(F)F)ccc1C(=O)c1cnoc1C1CC1
not listed: [18]
inactive: all other assays above

C=CCOC(=O)C(C)(C)OC(=O)c1cc(-n2c(=O)cc(C(F)(F)F)n(C)c2=O)ccc1Cl
not listed: [9]
inactive: all other assays above

C=C(C)CN(CC)c1c([N+](=O)[O-])cc(C(F)(F)F)cc1[N+](=O)[O-]
inactive: all assays above

CC(C)(C)C(=O)C(Oc1ccc(Cl)cc1)n1cncn1 (stereo not drawn)
inactive: all assays above
